DRV1 agonist = GPR32 (DRV1) agonism, beta-arrestin recruitment; O75388; AID 1346428; CHO-K1 GPR32 beta-arrestin PathHunter luminescence, 90 min; zero percent set by DMSO-only wells; activation, % at 76.9 µM; 48,000 tested, 2.5% active;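 active = activation of at least 60% and not above a set upper limit, about 1 call in 100 departs from these limits; inconclusive = activation of 40% to 60%, or above that upper limit; inactive = activation under 40%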; note: 0% is about no effect
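Agonism was scored as beta-arrestin recruitment to ProLink-fused GPR32 in stably transfected CHO-K1 cells, giving a chemiluminescent beta-Gal signal; compounds were incubated 90 min at 37 °C.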
NTMT1 inh = NTMT1 methyltransferase inhibition; Q9BV86; NTMT1 MTase-Glo SAH luminescence, purified enzyme; Potency, µM (titrated, usually from 114 µM), without a hit: at the top dose activity change, negative = inhibition, usual class: inhibitors; 59,000 tested, 2.5% active;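 note: potency is the fitted concentration of half-maximal effect; plate controls were DMSO vehicle for no effect and no enzyme for full effect; nearly all actives have a fitted effect of over 65% in size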
SKOV3 invasion = blocks SKOV3ip1 adhesion and invasion in omental model; Potency, µM (doses to about 45.8 µM), for inactives: at the top dose activity change, negative = inhibition, most hits filed as inhibitors; SKOV3ip1-GFP adhesion/invasion on 3D omental model, fluorescence; 46,000 tested, 0.1% active;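 note: potency is the fitted concentration of half-maximal effect; plate controls were DMSO wells for no effect and tomatine positive control wells for full effect; nearly all actives have a fitted effect of over 65% in size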
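Primary human omental fibroblast/mesothelial 3D culture pre-formed 48 h. SKOV3ip1-GFP cells added with compounds (0.36-46 umol/L), incubated 2 h RT/16 h 37 C, fixed; GFP cells quantified at 488/509 nm.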
FH mod = Identification of activators of human fumarate hydratase by quantitative high-throughput screening | 54,000 tested, 0.22% active | FH coupled MDH/diaphorase resazurin fluorescence, 15 min | Fumarate hydratase, mitochondrial (Homo sapiens), P07954 | Potency, µM (titrated, usually from 79.9 µM), inactives show at the highest dose activity change, negative = inhibition, most hits filed as inhibitors | AID 1347055, 2019; note: potency is the fitted concentration of half-maximal effect; % is set by controls: 0 for no effect and ±100 for the full control effect; the screen sought activators but most active calls are inhibition curves; nearly all actives have a fitted effect of over 45% in size
DYRK1A inh-1 = human DYRK1A kinase inhibition by ATP depletion readout; 100 tested, 80% active; Potency, µM (series often up to 76.9 µM), for the others: at the top dose activity change, negative = inhibition, actives largely listed as inhibitors; shares compounds with NTMT1 inh; recombinant DYRK1A, Kinase-Glo ATP depletion luminescence
CLK4 inh-1 = CLK4 kinase inhibition, SAR round 2; shares compounds with NTMT1 inh; recombinant Clk4, Kinase-Glo ATP luminescence, 4.5 h; Potency, µM (doses to about 76.9 µM), without a hit: top-dose activity, negative = inhibition, usual class: inhibitors; 90 tested, 90% active; AID 493204
Target sequence (Q9HAZ1 whole entry, looked up): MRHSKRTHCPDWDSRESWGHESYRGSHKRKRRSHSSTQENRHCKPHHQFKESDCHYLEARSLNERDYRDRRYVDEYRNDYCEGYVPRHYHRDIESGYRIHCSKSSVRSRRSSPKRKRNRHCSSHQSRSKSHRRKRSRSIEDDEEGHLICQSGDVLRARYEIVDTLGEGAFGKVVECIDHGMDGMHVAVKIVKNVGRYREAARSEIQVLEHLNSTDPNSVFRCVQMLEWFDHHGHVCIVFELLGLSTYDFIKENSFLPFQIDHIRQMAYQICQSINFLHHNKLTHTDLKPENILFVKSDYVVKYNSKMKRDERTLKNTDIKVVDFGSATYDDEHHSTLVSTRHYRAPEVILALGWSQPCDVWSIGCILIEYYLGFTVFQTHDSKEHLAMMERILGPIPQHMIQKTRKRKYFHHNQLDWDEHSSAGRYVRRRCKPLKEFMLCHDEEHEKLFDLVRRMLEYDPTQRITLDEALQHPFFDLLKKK
CLK4 inh-2 = CLK4 kinase inhibition, SAR round 2; Reaction Biology kinase assay, 10 uM ATP; 65 tested, 100% active; shares compounds with NTMT1 inh; Potency, µM, most hits filed as inhibitors; calls by dose curve
DYRK1A inh-2 = blocks human DYRK1A kinase in radiometric assay; 65 tested, 90% active; shares compounds with NTMT1 inh; Reaction Biology kinase assay, 10 uM ATP; Potency, µM, usual class: inhibitors;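 active = compounds that showed inhibition of Dyrk1a and received a fitted potency; inactive = compounds that showed no inhibition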
CLK2 inh = blocks human CLK2 kinase in radiometric assay; AID 504427; 65 tested, 90% active; Potency, µM, most hits filed as inhibitors; shares compounds with NTMT1 inh; Reaction Biology kinase assay, 10 uM ATP;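 active = compound that inhibits Clk2 kinase in the dose series, with an IC50 potency reported; inactive = no inhibition seen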
CLK3 RBC = CLK3 kinase inhibition; shares compounds with NTMT1 inh; recombinant CLK3 kinase assay, 10 uM ATP; Potency, µM, usual class: inhibitors; 65 tested, 40% active; AID 504428;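 active = compounds that inhibited Clk3 enough in the ten-dose series to give a half-maximal potency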
DYRK1B inh = DYRK1B kinase inhibition; shares compounds with NTMT1 inh; Recombinant Dyrk1b kinase assay, 10 uM ATP; Potency, µM, hits mostly inhibitors; 65 tested, 80% active; AID 504429;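 active = compounds whose dose response shows an inhibitor phenotype against the kinase Dyrk1b; inactive = compounds showing no inhibitor phenotype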
CLK1 inh = CLK1 kinase inhibition | shares compounds with NTMT1 inh | recombinant Clk1 kinase assay, 10 uM ATP | Potency, µM, hits mostly inhibitors | 65 tested, 90% active;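 active = compounds that block the splicing kinase Clk1 enough to give a fitted half-inhibition concentration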
NNMT counter = counter-screen for NTMT1 inhibitors: human NNMT inhibition; Potency, µM (top dose mostly 57.1 µM), for the others: at the highest dose activity, negative = inhibition, hits mostly inhibitors; shares compounds with NTMT1 inh; NNMT MTase-Glo luminescence, SAH detection; 120 tested, 10% active
Target sequence (P40261 whole entry, looked up): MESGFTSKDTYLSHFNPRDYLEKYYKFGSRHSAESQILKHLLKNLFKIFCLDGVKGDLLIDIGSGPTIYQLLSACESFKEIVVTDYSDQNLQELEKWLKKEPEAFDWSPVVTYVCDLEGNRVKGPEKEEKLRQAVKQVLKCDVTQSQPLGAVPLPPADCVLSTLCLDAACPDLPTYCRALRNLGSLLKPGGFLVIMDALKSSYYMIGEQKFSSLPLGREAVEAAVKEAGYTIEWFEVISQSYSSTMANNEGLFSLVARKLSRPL
Numbers without * were called inactive; i = inactive; ? = inconclusive; . = no result given; ! = a repeat was not active; [ ] = another dose, or the depositor's remark. In the library only some 3.9% were active in any assay of this set; here they are far more common. Unless noted, calls come from the whole dose curve; as a rule, active = well fitted curve in the direction sought with a large enough effect; inconclusive = small, poorly fitted or top-dose-only effect, or another doubt; inactive = no such curve, though single readings can be large; an effect the other way counts as inactive or inconclusive.

SMILES	DRV1 agonist	NTMT1 inh	SKOV3 invasion	FH mod	others
C[C@@H](O)c1ccc(-c2ccc3ncnc(NCc4cccs4)c3c2)o1	.	-10.1%[57.5 µM]	.	.	CLK4 inh-1=1.46µM*
COc1cc(O)c(C(CC(=O)N2CCCC(c3ccccc3)C2)c2ccc3c(c2)OCO3)c(OC)c1 (configuration not stated)	.	4.3%[228 µM]	.	.
Cc1csc(CNc2ncnc3ccc(-c4ccc(C(C)O)o4)cc23)n1 (configuration not stated)	.	?	.	.	CLK4 inh-1=1.04µM*
COc1cccc(N2C(=O)c3ccccc3C2=O)n1	.	-12.1%	.	.
Cc1ccc(CN(C)c2ncnc3ccc(-c4ccc(CO)n4C)cc23)o1	.	.	.	.	CLK4 inh-1=23.2µM*
Cc1cc(C)cc(NC(=O)Cn2c(=O)oc3cc(S(=O)(=O)N4CCCC4)ccc32)c1	-30.0	0.5%	12.2%	-14.1%
CN1C(=O)CCc2cc(S(=O)(=O)Nc3ccc(Cl)c(Cl)c3)ccc21	.	-13.3%	.	.
C[C@]12CC[C@@H]3c4ccc(O)c(O)c4CC[C@H]3[C@@H]1CCC2=O	.	28.2µM*	.	?	NNMT counter=35.5µM*
COc1ccc(NC(=O)CCc2nc3cccnc3n2-c2ccccc2)cc1Cl	10.1	-18.7%	5.1%	1.0%
Cc1nc(CCN(C)c2ncnc3ccc(-c4ccc5c(c4)OCO5)cc23)cs1	.	?	.	.	CLK4 inh-1=0.0823µM*
CCOC(=O)C1CCN(C(=O)Cn2c(=O)cc(C)c3c(C)nn(C)c32)CC1	42.0	-1.2%	1.3%	-5.5%
N#Cc1cccc(-c2c[nH]c3ncnc(N4CCOCC4)c23)c1	.	15.8µM*	.	-4.1%	NNMT counter=?
COc1ccccc1-c1noc(-c2ccc(N3CCN(c4ccccc4)CC3)c([N+](=O)[O-])c2)n1	7.0	?	9.8%	-11.6%
Cc1ccccc1-c1nc(CN2CCCC(C(=O)NCc3ccc(Cl)cc3)C2)c(C)o1 (configuration not stated)	23.3	-5.5%	i	-24.4%
FC1(F)Oc2ccc(-c3ccc4ncnc(NCc5cccs5)c4c3)cc2O1	.	6.4%	.	.	DYRK1A inh-1=?
O=C(O)CCNc1cc(N2CCc3ccccc3CC2)nc(-c2cccnc2)n1	.	-9.0%	.	.
Cc1csc(CNc2ncnc3ccc(-c4ccc5c(c4)OCO5)cc23)c1	.	1.9%[57.5 µM]	.	.
c1coc(-c2ccc3ncnc(NCc4cccs4)c3c2)c1	.	-13.9%	.	.	DYRK1A inh-1=6.54µM*
CC(C)CCNC(=O)c1ccc2c(c1)nc(Nc1n[nH]c3ccc(-c4ccccc4OC(F)(F)F)cc13)n2C1CCC(O)CC1 (configuration not stated)	.	15.7%[57.5 µM]	.	-0.8%
O=C(O)c1ccc2c(c1)nc(Nc1cccc(Cl)c1)c1ccncc12	.	14.1µM*!	-4.8%	?	NNMT counter=?
C[C@H]1Oc2cc(cnc2N)-c2c(nn(C)c2C#N)CN(C)C(=O)c2ccc(F)cc21	.	4.5%	.	-0.2%
CC1=C(C(=O)Nc2nc3ccccc3s2)C(c2[nH]ncc2Cl)N=C(Nc2nc3ccccc3o2)N1 (configuration not stated)	.	5.6%	.	.
COC(=O)C1=COC(OC2OC(CO)C(O)C(O)C2O)C2C(COC(=O)/C=C/c3ccc(O)cc3)C(O)C(O)C12 (configuration not stated)	.	9.4%[29.8 µM]	.	-4.8%[53.3 µM]
CCOC(=O)c1csc(-n2nc(-c3ccc(F)c(F)c3)c(Cc3ccc(S(N)(=O)=O)cc3)c2N)n1	.	-3.6%	.	.
CNCCCC1(c2ccccc2)OC(C)(C)c2ccccc21 (configuration not stated)	.	1.6%[57.5 µM]	.	-1.4%
SMILES	DRV1 agonist	NTMT1 inh	SKOV3 invasion	FH mod	others
CCn1cnc(CCN(C)c2ncnc3ccc(-c4ccc5c(c4)OCO5)cc23)c1	.	.	.	.	DYRK1A inh-1=8.23µM*
Cc1nc(CN(C)c2ncnc3cc(-c4ccc5c(c4)OCO5)ccc23)cs1	.	?	.	.	DYRK1A inh-1=9.23µM*;CLK4 inh-2=15*;DYRK1A inh-2=i;CLK2 inh=i;CLK3 RBC=i;DYRK1B inh=i;CLK1 inh=i
COc1cccc(C(=O)c2c(N)c(-c3nc(-c4ccccc4)cs3)c3ccccn23)c1	-8.9	6.1%	-8.7%	16.7%
CC#C[C@@H](CC(=O)O)c1ccc(OCc2cccc(-c3ccc(C(F)(F)F)cc3)c2)cc1	.	22.4µM*	.	?	NNMT counter=?
COc1ccc(C2c3c(nc(C)[nH]c3=O)Oc3ccc4ccccc4c32)cc1OC (configuration not stated)	.	8.8%	.	.
Cc1nc(C(C)N(C)c2ncnc3ccc(-c4ccc5c(c4)OCO5)cc23)cs1 (configuration not stated)	.	-9.0%[57.5 µM]	.	.	CLK4 inh-1=29.2µM*
CN(CC1CCCO1)c1ncnc2ccc(-c3ccc4c(c3)OCO4)cc12 (configuration not stated)	.	9.8%	.	.	CLK4 inh-1=0.0582µM*
CN(Cc1ncc[nH]1)c1ncnc2ccc(-c3ccc4c(c3)OCO4)cc12	.	?	.	.	DYRK1A inh-1=0.733µM*
Cc1cccc(C)c1-n1c(SCC(=O)NCCCCCC(=O)O)nnc1-c1cccc([S+](=O)([O-])N2CCCC2)c1	.	17.1%	.	.
CC(=O)c1c(OCCN2CCCCC2)c(OCCC(C)c2ccc(F)cc2)c2oc(C)nc2c1C (configuration not stated)	.	?	.	-1.7%	NNMT counter=?
c1csc(-c2nc3ccccn3c2Nc2ccc3c(c2)OCCO3)c1	-2.8	?	-2.7%	-21.0%
COc1ccc(Nc2ncnc3c2cnn3-c2cc(Cl)ccc2C)cc1OC	12.6	?	i	-14.6%
COc1cccc(-c2csc(N3CCC(C(N)=O)CC3)n2)c1	.	-6.1%	.	.
O=Cc1ccc(-c2ccc3ncnc(NCc4cccs4)c3c2)o1	.	?	.	.	CLK4 inh-1=26µM*
Cc1nc2cc(-c3cccc(F)c3)nn2c(C)c1CCC(=O)NC1CCCCC1	4.5	-11.1%	10.9%	-7.5%
Cc1ccc(-c2ccc(CNc3nc(-c4ccccc4C(C)C)nc4ccsc34)cc2)cn1	.	5.3%[57.5 µM]	.	.

Screening data from PubChem.
